The values that follow come from PubChem BioAssay (NCI).

Structures are written as SMILES. Compounds without any hit were thinned out: in the full panel of roughly 83,000, 20% have a hit.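 Cell lines were cultured in 96-well plates, exposed to a single compound concentration, and assessed for percent growth 48 hours later.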 Unmarked numbers belong to inactive results. The source made the active and inactive calls. Rule for the calls: active = growth percent below 10; inactive = the rest.

Common to all, as to test: NCI-60 one-dose screen, 48 h (100 = growth as untreated, 0 = no growth, -100 = all killed)
Holding throughout (settings): 10 µM unless noted

In test [1] the test system is HCT-15 colon.
Test [2] concerns HT29 colon.
For test [3], the system named is SNB-75 CNS.
Test [4] has as its system SNB-19 CNS.
Test [5] has as its system U251 CNS.
The subject of test [6] is PC-3 prostate.
In test [7] the test system is SK-MEL-5 melanoma.
In test [8] the test system is UACC-62 melanoma.
The subject of test [9] is LOX IMVI melanoma.
For test [10], the system named is SK-MEL-28 melanoma.
Test [11] has as its system SK-MEL-2 melanoma.
The test system of test [12] is EKVX NSCLC.
The test system of test [13] is SN12C renal.
Test [14] has as its system UO-31 renal.
Test [15] deals with TK-10 renal.
In test [16] the test system is ACHN renal.
Test [17] relates to CAKI-1 renal.
The test system of test [18] is A498 renal.
For test [19], the system named is CCRF-CEM leukemia.
Test [20] deals with MOLT-4 leukemia.

On to `COC(=O)c1c2c(c(C)[n+]([O-])c1C)C(=O)C=CC2=O`, for which the growth in test [1] is -64.8% (active); in test [2] it was 0.769% (active); in [3], -49.1% (active); in [4] it was -23.8% (active); in [5], -40.8% (active); in test [6] it was 3.6% (active). Moreover, the growth in [7] is -98.5% (active); in test [8], -72.8% (active); in test [9], -86% (active); in test [10] it was -82.9% (active); in test [11], -63.1% (active); in test [12], 98.3%. Also, the growth in [13] is -87.7% (active); in test [14] it was -64.8% (active); in test [15] it was 72.9%; in test [16] it was -37.6% (active); in [17] it was 2.19% (active); in test [18] it was 60.8%. For the same compound, the growth in test [19] is 0.622% (active); in test [20], -1.84% (active).

In the case of `Cn1cc(-c2ccc3cc(-c4ccc(CC(=O)Nc5cc(C(C)(C)C)on5)cc4)cnc3c2)cn1`, the growth is 10.9% in [1]; 38.8% in test [2]; 28.4% in test [3]; 34.7% in test [4]; 2.41% (active) in test [5]; 21.1% in test [6]. Moreover, the growth was 26.7% in test [7]; 10.8% in test [8]; 30.4% in test [9]; 29.1% in test [10]; 18.9% in [11]; 38.8% in test [12]. The growth in [13] was 16.7%; in [14] it was 9.45% (active); in [15], 43.9%; in test [16], -23% (active); in [17] it was 12.8%; in [18], -4.2% (active). The results for the growth in test [19] and in test [20] were 3.44% (active) and 4.87% (active), respectively.

On to `COCCCOc1cc(C[C@@H](C[C@H](N)[C@@H](O)C[C@H](C(=O)NCC(C)(C)C(N)=O)C(C)C)C(C)C)ccc1OC`, for which the growth in [1] was 111%; in [2] it was 106%; in [3], 88.4%; in [4] it was 106%; in [5], 98.7%; in test [6], 90.7%. Also, the growth is 106% in test [7]; 102% in test [8]; 95% in test [9]; 104% in test [10]; 104% in [11]; 92.6% in [12]. The growth in test [13] is 104%; in test [14], 84.4%; in [15] it was 109%; in [16], 101%; in [17], 89.2%; in test [18] it was 103%. Further, the growth is 110% in [19] and 103% in [20].

As to `C/C(=C(/c1ccc(Cl)cc1)c1ccc(OCCCN(C)C)cc1)c1ccc(Cl)cc1`, the growth is 50.4% in test [1]; 16.3% in test [2]; 96.4% in test [3]; 97.3% in test [4]; 75.9% in [5]; 84.8% in test [6]. In addition, the growth in test [7] was 93.8%; in [8] it was 109%; in test [9], 78.1%; in test [10], 99.5%; in [11], 98.5%; in [12], 98.4%. Also, the growth is 93.9% in test [13]; 72.7% in test [14]; 103% in [15]; 104% in test [16]; 87.3% in test [17]; 94.8% in test [18]. Moreover, the results for the growth in test [19] and in test [20] were 73.3% and 71.7%, respectively.

As for `Nc1n[nH]c2ccc([C@@H]3Nc4cc5[nH]ncc5cc4[C@H]4C5CCC(C5)[C@@H]34)cc12` (stereo not given in full), the growth in [1] was 13.7%; in test [2] it was 6.61% (active); in test [3], -9.87% (active); in [4], 20.4%; in test [5] it was 19%; in test [6] it was 25.1%. Also, the growth in test [7] was 9.55% (active); in test [8], 33.8%; in test [9], 25.4%; in test [10], 60.1%; in test [11], 65.2%; in [12], 35.2%. Also, the growth in [13] is 36.4%; in test [14], 40.2%; in [15], 62.4%; in test [16], 32.1%; in test [17], 34.5%; in [18] it was -15.7% (active). Moreover, the growth in test [19] is 11.2%; in test [20], 22.5%.

As to `O=P(O)(O)OCC1OC(n2cnc3c(NCc4ccccc4)ncnc32)C(O)C1O` (stereo not given), the growth in [1] was 9.47% (active); in test [2], 23.3%; in test [3] it was 49.9%; in test [4], 40.8%; in test [5] it was 47.3%; in [6] it was 19.2%. Besides, the growth in [7] is 84.1%; in test [8] it was 38.4%; in [9], -8.76% (active); in [10] it was 127%; in test [11], 85.2%; in test [12], 24.7%. Moreover, the growth in test [13] was 19.7%; in test [14] it was 41.2%; in [15] it was 10.9%; in test [16], 8.81% (active); in [17], 11%; in test [18], -11.5% (active). Moreover, the growth in test [19] is 2.68% (active); in test [20], 21.7%.

On to `N=C(N)c1ccc(-c2ccc(-c3ccc(Cl)cc3)o2)o1`, for which the growth in [1] was -78.1% (active); in test [2], -58.3% (active); in test [3], 69.8%; in [4], -68.3% (active); in [5], -95.5% (active); in [6] it was 43.9%. In addition, the growth was 76% in test [7]; -67.4% (active) in [8]; -73% (active) in [9]; 96.9% in [10]; 82.1% in test [11]; 68.3% in test [12]. In addition, the growth in test [13] was -58.9% (active); in test [14] it was 46%; in test [15], 72.1%; in test [16], 28.3%; in [17] it was 54.2%; in [18] it was 61.3%. Moreover, the results for the growth in test [19] and in test [20] were -20.3% (active) and -28.9% (active), respectively.

With `Cc1c2ccccc2nc2c1ccc1cccnc12`, the growth was 81.4% in [1]; 70.9% in test [2]; 71.1% in test [3]; 88.8% in test [4]; 84.7% in [5]; 65.1% in test [6]. The growth in [7] is 53%; in test [8] it was 94.6%; in [9], 105%; in test [10], 113%; in test [11], 95.5%; in [12], 62.7%. The growth is 88.7% in [13]; 83.9% in test [14]; 96.1% in [15]; 97.3% in test [16]; 77% in [17]; 80.2% in test [18]. The growth was 77.8% in [19] and 68.3% in test [20].
